From PubChem BioAssay (NCI)
The panel holds about 83,000 compounds, 20% with a hit somewhere; the sample as a whole holds those more often.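 Growth was measured after 48 h exposure to one concentration of compound in 96-well plates. Values under 10 count as active.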 A number with no mark means an inactive call. Activity calls are given as the source filed them.

test system: CAKI-1 renal; assay: NCI-60 one-dose screen, 48 h (100 = growth as untreated, 0 = no growth, -100 = all killed); conditions: 10 µM unless noted

SMILES	growth
COc1cc(/C=C/C(=O)c2ccc(Nc3ncnc4ccccc34)cc2)cc(OC)c1	69.3%
COc1ccc(C(=O)c2cc3c(N)c(C(=O)Nc4cccc(OC)c4)sc3nc2C)cc1	45.8%
CCC(C)N(CCNc1cc(OC)cc2cccnc12)CCC(C)C (stereo not given)	90.8%
S=c1[nH]cccc1-c1nnc2n1Nc1nc3ccccc3cc1CS2	82.8%
NC(=O)C1(N2CCCCC2)CCN(CCCC(=O)c2ccc(F)cc2)CC1	91.7%
O=S(=O)(c1cccc(NC2=Nc3cccc4cccc2c34)c1)N1CCCC1	78%
OC1(c2ccc(Cl)c(C(F)(F)F)c2)CCN(CCCC(c2ccc(F)cc2)c2ccc(F)cc2)CC1	-68.7% (active)
O=c1[nH]nc(-c2ccc(Br)cc2)cc1Cc1ccc(O)cc1	98.1%
N/C(=N\N=C\c1cc2ccccc2s1)N/N=C/c1cc2ccccc2s1	95.3%
COc1ccc(C(=O)c2cc3c(N)c(C(=O)Nc4ccc(Br)cc4)sc3nc2C)cc1	62.5%
CC1=NNC(=O)C1CCC(=O)N/N=C(\C)c1ccc2ccccc2c1 (stereo not given)	107%
O=C(O)c1cn(C2CC2)c2cc(N3CCN(C(=O)C[n+]4cccc5ccccc54)CC3)c(F)cc2c1=O	81.3%
COc1ccc(Cn2nc(-c3ccccc3)c3c2CCc2cnoc2-3)cc1	66.3%
O=C(O)CNC(=O)CN1C(=O)c2ccccc2C1=O	95.9%
O=C1CCCCCCCCC(O)C(O)CCCC(c2cccs2)O1 (stereo not given)	93.9%
